# PubChem BioAssay (NCI)
# About 83,000 compounds went through this panel and 20% of them were active in at least one assay; those are over-represented in the sample as a whole.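 Interpretation: 100, growth as untreated; towards 0, rising growth inhibition; 0, no net growth; 0 to -100, cell death. Compounds scoring below 10 were considered active.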 Values without a mark were called inactive. Active and inactive are the calls of the source.
# Key:
# Test in all cases: NCI-60 one-dose screen, 48 h (100 = growth as untreated, 0 = no growth, -100 = all killed)
# Settings in all cases: 10 µM unless noted
# [1] = test system: SR leukemia
# [2] = test system: RPMI-8226 leukemia
# [3] = test system: OVCAR-8 ovarian
# [4] = test system: OVCAR-5 ovarian
# [5] = test system: SK-OV-3 ovarian
# [6] = test system: IGROV1 ovarian
# [7] = test system: OVCAR-3 ovarian
# [8] = test system: HS 578T breast
# [9] = test system: NCI/ADR-RES ovarian
# [10] = test system: T-47D breast
# [11] = test system: BT-549 breast
# [12] = test system: MDA-MB-435 melanoma
# [13] = test system: SW-620 colon
# [14] = test system: MCF7 breast
# [15] = test system: HCT-116 colon
# [16] = test system: HCC-2998 colon
# [17] = test system: KM12 colon
# [18] = test system: OVCAR-4 ovarian
SMILES,growth [1],growth [2],growth [3],growth [4],growth [5],growth [6],growth [7],growth [8],growth [9],growth [10],growth [11],growth [12],growth [13],growth [14],growth [15],growth [16],growth [17],growth [18]
CC(C)=CCC/C(C)=C/CC/C(C)=C/CC/C(C)=C/CSC[C@H](NC(=O)CCCCCN1CCN(C)CC1)C(=O)NC1CCCCC1,2.5% (active),63.4%,90.3%,85%,96.5%,80.6%,91.1%,95.7%,86.9%,58.3%,102%,48.5%,-12.9% (active),17%,6.51% (active),63.8%,81.7%,–
S=c1[nH]nc2ccccn12,95.7%,108%,125%,108%,114%,115%,124%,98.5%,100%,106%,110%,108%,105%,94.3%,–,102%,116%,–
N#CC1C(=N)Cc2ccccc2-c2ccccc21 (stereo unspecified),26.7%,52.3%,63.1%,88.3%,66.7%,45.7%,41.6%,36.5%,1.44% (active),60.9%,41.5%,-23.8% (active),19.2%,31.4%,33.1%,86.8%,18%,–
Nc1c(Cl)cc(N=Nc2ccccc2)cc1Cl,85.4%,89.9%,104%,31.5%,99%,12.5%,84.6%,94.8%,100%,49.6%,–,105%,88.8%,19.7%,67.4%,87.1%,85.7%,–
CC(CNc1nc(Nc2ccc(Cl)c(Cl)c2)nc(C(Cl)(Cl)Cl)n1)N(C)C (stereo unspecified),-42.6% (active),-12.5% (active),-50.8% (active),33.7%,25.9%,-5.99% (active),-67.8% (active),-20.8% (active),-23.6% (active),20.4%,45.6%,-47.1% (active),-74.8% (active),-64.8% (active),-88.7% (active),-79.4% (active),-88.4% (active),–
O=C(NC1=CC(=O)c2ccccc2C1=O)c1ccccc1,-0.906% (active),4.25% (active),22.4%,42.2%,32%,-30.1% (active),-82.5% (active),25.3%,16.6%,-45.6% (active),–,2.96% (active),-56.2% (active),14.3%,-69% (active),32.3%,11.2%,–
CC1c2ccccc2N(S(=O)(=O)c2ccccc2)C1C (stereo unspecified),34.8%,91.9%,103%,108%,91.2%,92.4%,98.1%,92.7%,70.4%,102%,–,6.95% (active),72.7%,78.5%,86.2%,101%,60%,–
Oc1ccccc1/C=N\NC(=S)Nc1ccc(F)cc1,11.5%,41.1%,21.9%,55%,33.8%,20%,34.4%,32.5%,-2.4% (active),42%,–,21.8%,41.5%,16.9%,25.8%,39.7%,23.2%,–
O=C(O)c1cccc2c1C(=O)N(c1ccc3c(c1)Cc1ccccc1-3)C2=O,102%,110%,107%,116%,114%,125%,122%,112%,116%,106%,–,111%,105%,93.9%,112%,102%,109%,–
CC(=O)O[C@H]1CC[C@@]2(C)C(=CC[C@@H]3[C@@H]2CC[C@]2(C)C(=O)N(O)C(=O)C[C@@H]32)C1,74.8%,52.8%,101%,98.9%,93.2%,83.3%,102%,106%,100%,87.1%,91.9%,104%,72.6%,–,76.3%,78.1%,71.8%,–
Fc1ccc2c(c1)c(-c1nc(-c3c[nH]c4ncccc34)cs1)cn2CCCN1CCCCC1,-34.7% (active),-21.1% (active),76.9%,–,94.4%,45.7%,61.7%,75.1%,74.1%,67.5%,88.8%,-20% (active),–,21.6%,45.3%,98.8%,68.3%,70.6%
COC(=O)[C@]12CC[C@@H](C)[C@H](C)[C@@H]1C1=CC[C@@H]3[C@@]4(C)C[C@@H](O)OC[C@](C)(C=O)C4C(=O)C[C@@]3(C)[C@]1(C)CC2 (stereo partly specified),-14.3% (active),-19.3% (active),-4.45% (active),–,-0.332% (active),14.7%,-12% (active),16.8%,10.9%,-4.48% (active),-10.1% (active),2.15% (active),17%,6.16% (active),-44.4% (active),6.06% (active),6.15% (active),18.5%
CCC(c1ccc(OC)cc1)C(CC)c1ccc(O)c(CN2CCCCC2)c1 (stereo unspecified),-3.74% (active),5.83% (active),80.4%,–,84.9%,69.6%,73.9%,79%,60.9%,36.9%,72.1%,81.6%,71.6%,–,38.7%,6.27% (active),79.7%,67.1%
CC(=O)Oc1ccccc1C(=O)/C=C/c1cccc([N+](=O)[O-])c1,-30.8% (active),-17.4% (active),77.7%,110%,102%,37.3%,–,71.2%,74.3%,74.2%,104%,55.7%,43%,39.9%,10.8%,101%,34.7%,–
Cc1ccc(Nc2c(C(N)=O)cnc3ccc(S(=O)(=O)Nc4cc(C)on4)cc23)cc1,101%,103%,97.9%,99.5%,107%,101%,–,104%,101%,92.7%,105%,103%,105%,93.9%,94%,107%,103%,–
Cn1cc(-c2csc(-c3cn(CCN)c4ccccc34)n2)c2cccnc21,-16.9% (active),51.1%,40.8%,–,63.8%,39.9%,45.5%,67.6%,44.1%,20%,59.6%,16.6%,44.2%,16.7%,36.9%,65.3%,46.3%,51.8%
COc1cc(-c2cc3ncccc3c3nc(OCCN(C)C)c4cccnc4c23)cc(OC)c1OC,8.77% (active),-7.46% (active),-5.22% (active),–,-10.8% (active),9.72% (active),-25.6% (active),14.4%,5.27% (active),37%,41.6%,18.1%,17.4%,3.86% (active),-21.8% (active),17.1%,18.7%,-43.9% (active)
Nc1c(C(=O)Nc2c(Cl)cccc2Cl)sc2nc3c(cc12)CCCC3,12%,93.4%,84.9%,–,83.3%,79.5%,64%,82.3%,60.8%,69%,90.1%,–,51%,43.7%,47.8%,92.5%,68.6%,89.9%
COc1cc2ncnc(Nc3ccc(Oc4ccnc(C)c4)c(C)c3)c2cc1NC(=O)CC1CCSS1 (stereo unspecified),-37.6% (active),-18.6% (active),25.4%,–,-86.9% (active),20.6%,-81.4% (active),-7.37% (active),31.9%,-66% (active),-48.4% (active),-33.4% (active),-33.7% (active),-69.6% (active),-65.5% (active),-88.6% (active),-68.8% (active),6.57% (active)
